Shown are actives, neighbours in structure and some others; about 4.2% of the full set was active somewhere.
VDR inh: vitamin D3 receptor (human) inhibition; P11473; VDR-SRC2-3 peptide fluorescence polarization, 2 h; Potency, µM, for the others: max response, negative = inhibition, most hits filed as inhibitors; hit rate 0.93% among 400,000; AID 504847
Target sequence (P11473 whole entry, looked up): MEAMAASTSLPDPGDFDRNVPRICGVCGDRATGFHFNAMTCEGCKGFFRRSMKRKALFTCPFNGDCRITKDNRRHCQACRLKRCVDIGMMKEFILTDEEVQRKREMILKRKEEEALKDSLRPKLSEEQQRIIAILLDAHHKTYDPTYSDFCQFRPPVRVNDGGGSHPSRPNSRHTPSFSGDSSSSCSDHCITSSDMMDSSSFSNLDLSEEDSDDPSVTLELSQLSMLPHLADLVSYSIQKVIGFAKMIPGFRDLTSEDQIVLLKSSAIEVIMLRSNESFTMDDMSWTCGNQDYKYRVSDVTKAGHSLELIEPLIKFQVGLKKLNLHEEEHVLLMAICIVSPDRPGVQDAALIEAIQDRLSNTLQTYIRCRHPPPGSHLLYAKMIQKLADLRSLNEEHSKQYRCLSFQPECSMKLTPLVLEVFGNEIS
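Reagent solutions, kept cold and dark, are dispensed first; compounds are then pinned in at 23 nl, plates briefly spun, and incubated 2 h at ambient temperature. Inhibition of VDR–SRC2-3 peptide binding is read by fluorescence polarization.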
12-LOX inh: inhibitors of human 12S-lipoxygenase ALOX12. P18054. purified 12hLO, xylenol orange hydroperoxide absorbance. Potency, µM (series often up to 108 µM), without a hit: top-dose activity change, negative = inhibition, usual class: inhibitors. hit rate 1.1% among 580,000
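Purified human 12hLO at 150 nM in 25 mM Hepes, 0.01% Triton X-100, pH 7.0, preincubated 15 min at room temperature with compound. Reaction started with 40 uM arachidonic acid, 30 min at room temperature. Hydroperoxide measured by Fe-xylenol orange, 573/405 nm absorbance ratio.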
Sfp PPTase inh: blocks B. subtilis Sfp PPTase activity; Biochemical Sfp PPTase activity, qHTS; Q9F4F7; Potency, µM, for the others: largest response in the series, negative = inhibition, actives largely listed as inhibitors; hit rate 3.5% among 310,000;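 note: the enzyme is Sfp with the accession as filed and its product quenches rhodamine fluorescence; 0% = enzyme reaction without inhibitor and -100% = no enzyme wells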
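Compounds were incubated with enzyme (final 15 nM) for 15 min at room temperature before substrate addition started the reaction. Fluorescence at 525 nm excitation, 598 nm emission was recorded immediately and after 30 minutes.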
PLK1 PBD block: blocks phosphopeptide binding to human PLK1 polo-box domain; hit rate 2.8% among 360,000; AID 720504; Potency, µM, without a hit: max response, negative = inhibition, usual class: inhibitors; Plk1 PBD binding of FITC phosphopeptide, fluorescence polarization; note: series mostly up to about 57 µM; nearly all actives have a fitted effect of over 65% in size
Active calls of the source: *; ? = inconclusive; · = no result shown; [ ] = remark or other dose. Calls come from the whole dose curve; as a rule, active = well fitted curve in the direction sought with a large enough effect; inconclusive = small, poorly fitted or top-dose-only effect, or another doubt; inactive = no such curve, though single readings can be large; an effect the other way counts as inactive or inconclusive. Unless noted, % is set by controls: 0 for no effect and ±100 for the full control effect; potency is the fitted concentration of half-maximal effect.

SMILES | VDR inh | 12-LOX inh | Sfp PPTase inh | PLK1 PBD block
CCCN(CC1CC1)C(=O)CSc1ncnc2sc(C)c(C)c12 | -12% | 2% | -22% | -3%
CCNC(=O)N1CCCC1c1noc(CCC(=O)NCCC(C)C)n1 (stereo not given) | · | 40µM* | · | ·
CCOC(=O)Cc1ccc(NC(=O)c2ccc(C(C)(C)C)cc2)cc1 | -8% | 0% | 24% | 5.3µM*
Cc1ccc2c(c1)c1c3n2CCN(C(=O)CCl)C3CCC1 (stereo not given) | ? | 11µM* | -9% | -24%
COc1ccc(CCN(C)CC(=O)Nc2cc(C)nc3ccccc23)cc1OC | -2% | -15% | 79µM* | -2%
CC(=O)NCCc1nc2cc(NC(=O)c3ccc(Cl)cc3)ccc2n1C | 14% | ? | 6% | -2%
O=C(NC(C(=O)c1ccccc1)n1c(=O)cc[nH]c1=S)c1ccccc1 (stereo not given) | 17% | ? | ? | 27µM*
O=C(CSc1ccccc1)NCc1ccco1 | -11% | 9% | 15% | -15%
CC(C)c1ccc(/C=C/C(=O)NCc2ccc(S(N)(=O)=O)cc2)cc1 | 12% | -27% | 21% | -3%
COc1cc(CNc2ccc3[nH]c(=O)[nH]c3c2)cc(Cl)c1OCC(=O)NC(C)(C)C | -5% | ? | 11µM* | ?
CCOc1ccc(NC(=O)CN(C)C(=O)c2ccc(OCc3ccccc3)c(OC)c2)cc1OCC | -8% | -3% | · | -11%
O=C(COc1ccc(-c2nnc3n2CCCC3)cc1)Nc1ccccc1 | · | 52% | · | ·
Cc1ccc(CN(CC2CCCO2)C(=O)CN2C(=O)C(C(C)C)Oc3ccccc32)o1 (stereo not given) | ? | -15% | 45µM* | ?
COC(=O)C1=C(C(=O)OC)[C@@H]2Nc3ccccc3[C@@]23C[C@@H](C(=O)OC)N(S(=O)(=O)c2ccc(Br)cc2)C3=N1 | · | · | 10% | ·
CCN(CC)c1ccc(C(=S)NC2CCCCC2)cc1 | ? | -13% | 32µM* | 24µM*
CN(N)c1nc2ccccc2nc1C(F)(F)F | -25% | -7% | 6% | 21µM*
O=c1oc2ccc(Cl)cc2cc1-c1csc(Nc2ccccc2)n1 | · | 20µM* | · | ·
Cc1ccc(S(=O)(=O)NC[C@H]2O[C@@H](CO)[C@@H](O)[C@H]2N2CCN(c3ncccn3)CC2)cc1 | · | 16µM* | · | ·
Cc1ccc(C2C(C(=O)c3cccs3)=C(O)C(=O)N2c2nncs2)cc1 (stereo not given) | · | 2.2µM* | · | ·
CCC1(C)N=C(c2ccc3c(c2)OCO3)CC(c2ccccc2O)N1 (stereo not given) | 4% | -11%[57.4 µM] | 2% | 27µM*
CN(C)C(=O)c1c(C(F)(F)F)nn(C)c1Cl | -13% | -31% | 7% | ?
O=c1[nH]c2ccccc2c(O)c1O | 7.1µM* | ? | 0.32µM* | 11µM*
COc1ccc(OCC(O)CN(CC(O)COc2ccc(OC)cc2)c2cccc(O)c2)cc1 (stereo not given) | -13% | 0% | 5% | -12%
CN(C(=O)CCc1ccccc1F)C1CCCN(Cc2ccccc2F)C1 (stereo not given) | 35µM* | 7% | 8% | 3.4µM*
C[S+](=O)([O-])N1CC2(CCN(Cc3cccc(C(N)=O)c3)C2)Cc2ccccc21 (stereo not given) | · | 7%[6.33 µM] | · | ·
SMILES | VDR inh | 12-LOX inh | Sfp PPTase inh | PLK1 PBD block
CC(C)(C)n1nnnc1C(c1ccncc1)N(Cc1ccccc1)Cc1ccco1 (stereo not given) | -20% | ? | 50µM* | -8%
Cc1noc(NS(=O)(=O)c2ccc(NC(=O)c3ccc(N(C)C)cc3)cc2)c1C | -16% | 0% | · | -9%
O=C(CCCC(=O)NC1CCCCC1)Nc1ccc([N+](=O)[O-])cc1 | -9% | -4% | 0% | -15%
COC(=O)c1ccc(N2CCN(C(=O)c3ccccc3)CC2)c(NC(C)=O)c1 | 1% | -1% | 21% | -9%
C[C@H](C(=O)N1CCCC1)C1CC[C@@]2(C)Cc3sc(-c4ccccc4)nc3[C@@H](C)[C@@H]2[C@H]1O (stereo not given in full) | · | 9% | · | ·
CNC(=O)CSc1nnnn1CCCOC | 3% | -21% | 3% | -25%
O=S(=O)(c1cccc(NC(=S)Nc2ccc(Br)cc2Cl)c1)N1CCOCC1 | -5% | ? | 45µM* | -25%
CCCCn1nnnc1C(CC)N1CCN(C/C=C/c2ccccc2)CC1 (stereo not given) | · | -22% | · | -16%
COc1ccc(NC(=O)CSc2nc(-c3ccco3)nc3cc(=O)[nH]n23)cc1 | -2% | -14% | · | ·
O=C(O)c1ccc(-c2sc(Nc3ccccc3)n[n+]2-c2ccccc2)cc1 | 5% | ? | 50µM* | -5%
N#Cc1cnc(NN)nc1 | -5% | 20% | 6.3µM* | -11%
O=C1ON=C(c2ccc(Cl)cc2)/C1=C/c1ccc(O)cc1 | ? | 32µM* | 22µM* | 0.47µM*
Cc1ccc(-c2n[nH]c(=S)n2/N=C/C=C/c2ccccc2[N+](=O)[O-])cc1 | -8% | -13% | ? | -21%
Cc1ccc(-c2noc([C@@H]3C[C@@H](O)CN3Cc3ccc(S(C)(=O)=O)cc3)n2)cc1F | · | 6%[176 µM] | · | ·
S=c1[nH]nc(-c2ccncc2)n1/N=C/C=C/c1ccco1 | 10% | ? | 45µM* | ?
COc1ccc(-c2nnc3sc(C4CCCCC4)nn23)cc1OC | -8% | -10% | 0% | -10%
Cc1ccc(Cc2c(-c3ccc(Br)cc3)nc3cc(C)ccn23)cc1 | · | ? | · | 0%
COc1ccccc1OCCn1c(=S)[nH]c2ccccc21 | -16% | 13% | -13% | ?
O=C(CCN1C(=O)/C(=C\c2cccs2)SC1=S)Nc1ccccn1 | 20% | -23% | 11% | 1%
Cc1ccc2cccc(OCC(=O)NCc3ccco3)c2n1 | 7% | -15% | 28µM* | -10%
CN(CC(=O)NCc1ccc2c(c1)OCO2)S(=O)(=O)c1ccc(Cl)cc1 | 0% | 6% | · | ?
CCOc1ccc(-c2csc(N)c2C(=O)OC)cc1 | ? | ? | 45µM* | 7.9µM*
Cc1ccc(NS(=O)(=O)c2ccc(C(=O)NNC(=O)c3ccccc3O)cc2)cc1 | 10% | 45µM* | · | -2%
Cc1ccc([C@H]2C(C(=O)O)=CC[C@@H](c3ccc(Cl)cc3)N2S(=O)(=O)c2ccccc2C)cc1 | -26% | · | · | ?
C/C(=N/NS(=O)(=O)c1ccc(Cl)cc1)c1cccc(NC(=O)c2ccc(Cl)cc2Cl)c1 | -4% | 0% | 36% | 19µM*
SMILES | VDR inh | 12-LOX inh | Sfp PPTase inh | PLK1 PBD block
Cc1nc(N2CCN(Cc3ccc(Cl)cc3)CC2)c2oc3ccccc3c2n1 | 3% | ? | 22µM* | 4%
Cc1cc(Cl)ccc1C(=O)C1CCCN(C(=O)c2ccc3ncccc3c2)C1 (stereo not given) | 9% | -6% | 8% | -6%
Nc1ccc(S(=O)(=O)Nc2cnc3ccccc3n2)cc1 | 3% | -14% | 9% | -7%
COc1ccc(S(=O)(=O)N2CCOCC2)cc1NC(=O)CSc1n[nH]c(C(C)C)n1 | 1% | -6% | 25µM* | 27µM*
Cc1ccc(CNC(=O)c2ccc3c(c2)NC(=O)C(CS(=O)(=O)Cc2ccc(F)cc2)N3)cc1 (stereo not given) | 11% | 167% | · | ·
COC(=O)c1ccc(N2NC(=O)/C(=C/c3ccc(-c4ccc(Cl)c(C(=O)O)c4)o3)C2=O)cc1 | 79µM* | ? | -10% | 17µM*
Cc1ccc(NS(=O)(=O)c2ccc3c(c2)[C@H]2C=CC[C@H]2[C@@H](c2ccc(F)cc2)N3)cc1C | -16% | ? | · | ·
O=C(O)c1cccc(-n2cc(-c3cccc(C(F)(F)F)c3)cn2)c1 | 2% | 11% | 24% | -16%
CC(CCN1CCC(CN2C(=O)C(=O)NC[C@@H]2Cc2ccccc2)CC1)c1ccccc1 (stereo not given in full) | -15% | 40µM* | · | -1%
